In the library only some 3.8% were active in any assay of this set; here they are far more common.
FAS TE block = inhibitors of human fatty acid synthase thioesterase domain; P49327; recombinant FAS-TE, OMFH fluorogenic substrate, fluorescence endpoint; inhibition, % at 15 µM; 0.67% of 360,000 active;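 active = compounds whose normalised, plate-corrected inhibition of enzyme fluorescence in the single-dose primary screen is 50% or more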;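 note: 0% = DMSO with enzyme and 100% = substrate without enzyme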
Cardio protect = myocardial damage modulation in H9c2 cells. H9c2 cardiomyocytes, H2O2 injury protection, ATPLite, 2 h. protection from H2O2 cell death, % at 20 µM. 0.63% of 360,000 active. AID 588492;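 active = compounds giving at least 50% protection of heart cells from peroxide-induced death in the single-dose screen, raw or plate-pattern-corrected value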;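 note: 0% = DMSO wells with peroxide and 100% = DMSO wells without peroxide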
Yeast superoxide = yeast age-related superoxide inhibition as caloric restriction mimetic | superoxide response (% of plate mean), % at 10 µM | S. cerevisiae aged cells, superoxide DHE fluorescence; active compounds read low | AID 2690 | 0.18% of 330,000 active;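 active = superoxide response under a set limit, about three screen SD below normal, cut at about 65% in these data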;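 note: yeast aged for seven days with compound at 30 °C before DHE staining; 100% = average MFI of all compound-treated wells on the plate with controls excluded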
Mot1-301 SUMO = blocks SUMOylation pathway, rescuing yeast Mot1-301 growth; S. cerevisiae Mot1-301 growth rescue, ATP luminescence, 38.5C; percent above DMSO median, 100 means doubled; growth rescue, % at 18.8 µM; 1% of 320,000 active;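 active = every valid replicate shows activation above 250% relative to neutral control wells; inactive = the rest, any valid replicate at or below 250%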;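 note: OY570 slx delta 5 strain wells were the positive control but not used for scaling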
aDG glyco act = alpha-DG glycosylation activation | Pro5-aDG cells, alpha-DG glycosylation AlphaScreen (IIH6); 0% Pro5, 100% B10-LARGE cell signal | activation, % at 10 µM | 0.22% of 360,000 active;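 active = activation of at least 8% versus controls, or a plate z-score of at least 8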;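 note: Pro5 are CHO cells carrying HIG-tagged alpha-DG that lacks glycosylation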
MPTP inh = permeability transition pore inhibition. isolated mouse mitochondria, Ca2+ swelling absorbance, 30 min. inhibition, % at 10 µM. 1.4% of 360,000 active. AID 602449;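 active = inhibition of 50% or more, scaled per plate between neutral and stimulator controls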;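 note: 0% = DMSO wells given calcium and 100% = 1 mM EGTA wells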
Rh123 counter = membrane potential counter-screen of mitochondrial pore inhibitors; shares compounds with MPTP inh; isolated mitochondria, Rhodamine 123 fluorescence; inhibition, % at 10 µM; 78% of 5,000 active; in the data active = inhibition above about 22%;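 note: 0% = DMSO vehicle and 100% = positive control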
MPTP abs DR = MPTP inhibition, dose response swelling confirmation | shares compounds with MPTP inh | isolated mitochondria swelling, absorbance | IC50, µM | 58% of 780 active; in the data active = IC50 below about 20 µM
MPTP cs DR = active in counter-screen for permeability transition pore inhibitors; 49% of 780 active; IC50, µM; isolated mitochondria counterscreen, fluorescence read-out; shares compounds with MPTP inh; in the data active = IC50 below about 80 µM
* hit, by the source's call; i = inactive; x = no result given.

SMILES | FAS TE block | Cardio protect | Yeast superoxide | Mot1-301 SUMO | aDG glyco act | MPTP inh | Rh123 counter | others
Cc1ccc(CN2CC(C(=O)Nc3nnc(SCc4c(Cl)cccc4Cl)s3)CC2=O)cc1 (stereo not given) | 6 | -7 | 106 | 2 | 0 | -1 | x
CCN(CC)S(=O)(=O)c1cc(C(=O)OCC(=O)c2ccc3c(c2)NC(=O)CO3)ccc1Cl | 4 | -8 | 107 | -3 | 0 | 85* | 59*
CC(C)Oc1ccc(S(=O)(=O)N2CCCCC2)cc1NC(=O)C1=NN(c2ccccc2)C(=O)CC1 | 24 | -3 | x | x | 1 | 1 | x
COc1ccc(OC(C)C(=O)N(C)Cc2nc(-c3cccc(C)c3)no2)cc1 (stereo not given) | 0 | -7 | 107 | 62 | 0 | 1 | x
O=C(Nc1ccccc1)Nc1cc(Cl)cc(Cl)c1 | 24 | -21 | 110 | 1 | 0 | 101* | 100*
COc1ccccc1N1CCN(C2CCCN(C(=O)CCn3cncn3)C2)CC1 (stereo not given) | -6 | -2 | 103 | 1 | 0 | 0 | x
CC(=O)N1CCc2cc(S(=O)(=O)NCCCN3CCCCC3)ccc21 | -4 | -4 | 111 | 2 | 0 | -2 | x
NNC(=O)c1cc(-c2cccs2)nc2ccccc12 | -3 | 7 | 87 | -1 | 0 | -1 | x
Cc1ccccc1Cn1cnc2c(cnn2C(C)(C)C)c1=O | 0 | -7 | 92 | 0 | 1 | 15 | x
O=C1CCC(C(=O)OCc2cc(=O)oc3ccc4ccccc4c23)=NN1 | 1 | 9 | 97 | -18 | 0 | 1 | x
O=C(O)c1cccc(NC(=O)c2ccc(COc3ccc(Cl)cc3)cc2)c1 | 2 | -3 | 101 | -6 | 0 | 1 | x
CCCNC(=O)c1ccc2nc(-c3ccccc3)c(-c3ccccc3)nc2c1 | 21 | 26 | 107 | -1 | 0 | 2 | x
Cc1cc2nc(C)n(CCCNC(=O)Nc3cccc4ccccc34)c2cc1C | 15 | -9 | 101 | -13 | 5 | 88* | 91*
OC(c1cccnc1)c1nc(-c2cccc(F)c2)cs1 (stereo not given) | -4 | 2 | x | x | 0 | -1 | x
Cc1ccc(-n2c(O)c(/C=N/Nc3ccc(S(=O)(=O)N4CCOCC4)cc3[N+](=O)[O-])c3ccccc3c2=O)c(C)c1 | 31 | -31 | 92 | -15 | -1 | 110* | 40*
CC(C)NC(=O)N(C)C[C@H]1Oc2ccc(NC(=O)Nc3ccccc3)cc2C(=O)N([C@H](C)CO)C[C@@H]1C | -3 | -1 | 80 | -23 | 0 | -2 | x
O=C(c1ccncc1)N(c1ccc2oc3c(c2c1)CCCC3)S(=O)(=O)c1cccc([N+](=O)[O-])c1 | 49 | -4 | 96 | 134 | 0 | 0 | x
Cc1nc2ccccc2c(=O)n1NC(=O)Cc1ccc(Br)cc1 | 4 | 2 | 115 | 7 | 0 | 1 | x
CC(=O)Cc1nsc(NC(=O)c2ccc(-c3ccc(Cl)cc3Cl)o2)n1 | 7 | -14 | 137 | -2 | 3 | 54* | 38*
Cc1ccc(NC(=O)CNc2ccc(Cl)c(Cl)c2)cc1S(=O)(=O)N(C)C | 35 | -16 | 88 | -13 | 1 | 96* | 94*
CCOc1ccccc1OCCCCCc1c(C)n[nH]c1C | -2 | -8 | 102 | 7 | 1 | 81* | 47*
Cc1nn(-c2ccccc2)c(Cl)c1/C=C1\SC(=S)NC1=O | 21 | -17 | 132 | -8 | 0 | 54* | 66*
CCCOc1ccc(CSc2nc3ccccc3[nH]2)cc1 | 17 | -17 | 95 | 127 | 4.4* | 98* | 92*
CCn1cc(C(=O)Nc2ccc3c(c2)OCCO3)c2cc(OC)c(OC)cc2c1=O | -1 | 24 | 97 | 2 | 2 | -2 | x
C=CCC(C(=O)Oc1c(C(C)(C)C)cc(C)cc1C(C)(C)C)c1ccccc1 (stereo not given) | 16 | -4 | 76 | -9 | 0 | 55* | -9 | MPTP abs DR=6.9*;MPTP cs DR=>80
SMILES | FAS TE block | Cardio protect | Yeast superoxide | Mot1-301 SUMO | aDG glyco act | MPTP inh | Rh123 counter | others
CCCC(=O)N1CCN(c2ccc(NC(=S)NC(=O)c3cccc(C)c3)cc2)CC1 | 11 | -13 | 69 | 179 | 1 | 77* | 56*
O=C(CN(Cc1ccco1)C(=O)c1ccccc1)Nc1ccc(Cl)c(Cl)c1 | 47 | -3 | 107 | 2 | 0 | 41 | x
Cc1ccccc1C(=O)Nc1cccc(C(=O)N/N=C/c2cc(Cl)cc([N+](=O)[O-])c2O)c1 | 28 | 34 | 112 | 18 | 0 | 12 | x
CC(=O)c1c(C)[nH]c(C(=O)Nc2nc(-c3ccc(Cl)cc3)cs2)c1C | 5 | -1 | 86 | -1 | 1 | 94* | 58*
CN(CC(=O)Nc1ccccc1Cl)C(=O)COC(=O)C1CCN(c2ccc(C(F)(F)F)cn2)CC1 | 13 | -7 | 96 | 1 | 0 | -2 | x
CCCCN1CC(COCc2ccccc2)Oc2ccccc2S1(=O)=O (stereo not given) | 28 | -18 | 104 | x | 0 | -1 | x
Cc1nc2ccccc2c(N)c1C(=O)/C=C/c1ccccc1 | -1 | -19 | 85 | 172 | 1 | 96* | 84*
CCCN1C(=O)/C(=C/C=C2\N(CC)c3ccccc3C2(C)C)SC1=S | -157 | -5 | 106 | -10 | 0 | 18 | x
CNCc1ccccc1Sc1cccc2ccccc12 | -14 | -10 | 91 | 2 | 2 | 93* | 20*
COc1ccc(N2CCN(C(CNC(=O)C3CCCCC3)c3ccco3)CC2)cc1 (stereo not given) | -4 | 2 | 88 | x | 0 | 0 | x
COc1ccc(NC(=O)N2CCCC2C(=O)NCC2CCCCC2)cc1 (stereo not given) | -6 | 0 | 104 | -22 | 0 | 1 | x
CCc1ccc(Nc2n[n+](-c3ccccc3)c(-c3c(Cl)cccc3Cl)s2)cc1 | -121 | -11 | 94 | -17 | -1 | 100* | 112*
CC(C)COc1ccc(C(=O)OC2CC(C)(C)OCC2CN(C)C)cc1 (stereo not given) | -4 | -3 | 101 | -2 | 2 | 68* | -8 | MPTP abs DR=12*;MPTP cs DR=>80
COCCCNC(=O)c1ccc2c(=O)n(Cc3ccc(Cl)cc3)c(=S)[nH]c2c1 | -5 | 11 | 133 | 19 | 0 | 2 | x
O=C(Nc1cccc(F)c1)Nc1cccc(Cl)c1 | 15 | -20 | 110 | -11 | 0 | 88* | 80*
O=C(OCc1ccccc1)N(CCCCN(CCCNCc1ccccc1)C(=O)OCc1ccccc1)CCCNCc1ccccc1 | 3 | -19 | x | x | -1 | 64* | -6
CN(NC(=S)Nc1ccc(OC(F)F)cc1)C(=S)Nc1ccc(OC(F)F)cc1 | 6 | -10 | 99 | -11 | 1 | 84* | 93*
O=C1c2cccc(OCC(=O)N3CCCc4ccccc43)c2CCN1Cc1cccnc1 | -2 | -12 | 104 | x | 0 | 82* | 34*
COc1ccc(CCCNC(=O)C2Cc3c(-c4ccc5c(c4)OCO5)ccnc3O2)cc1 (stereo not given) | 11 | 8 | x | x | 0 | -1 | x
